SMN2 splice up = enhancers of SMN2 splice variant expression | Potency, µM (doses to about 46.1 µM), usual class: activators | HEK293 SMN2-luciferase splicing reporter, luminescence, 30-36 h | actives 2.8% (n = 210,000); note: nearly all actives have a fitted effect of over 55% in size
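HEK293 cells carry an SMN2 minigene-luciferase reporter in which exon 7 inclusion puts luciferase in frame. Cells were seeded at 2000 cells/well, attached for 10-12 hours, then exposed to compounds for 30-36 hours at 37C before ONE-Glo luminescence.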
Rab9 promoter act = activates the Rab9 promoter; Huh7 Rab9 promoter-luciferase reporter, luminescence, 24 h; Potency, µM (series often up to 9.22 µM), hits mostly activators; actives 2.8% (n = 320,000); note: nearly all actives have a fitted effect of over 60% in size
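Cells were plated at 1500 per well in reduced-serum medium with 10% FBS and left 2 h. Compound in DMSO was then added for 24 h at 37 °C. Reporter signal was read by luminescence after 10 min with luciferase detection reagent.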
FLuc counter = counter-screen for miR-21 project: firefly luciferase inhibitors or activators; P08659; purified FLuc, Km substrates, luminescence inhibition; Potency, µM (highest dose often 57.5 µM), most hits filed as inhibitors; actives 6.9% (n = 360,000); note: nearly all actives have a fitted effect of over 55% in size
Target sequence (P08659 whole entry, looked up): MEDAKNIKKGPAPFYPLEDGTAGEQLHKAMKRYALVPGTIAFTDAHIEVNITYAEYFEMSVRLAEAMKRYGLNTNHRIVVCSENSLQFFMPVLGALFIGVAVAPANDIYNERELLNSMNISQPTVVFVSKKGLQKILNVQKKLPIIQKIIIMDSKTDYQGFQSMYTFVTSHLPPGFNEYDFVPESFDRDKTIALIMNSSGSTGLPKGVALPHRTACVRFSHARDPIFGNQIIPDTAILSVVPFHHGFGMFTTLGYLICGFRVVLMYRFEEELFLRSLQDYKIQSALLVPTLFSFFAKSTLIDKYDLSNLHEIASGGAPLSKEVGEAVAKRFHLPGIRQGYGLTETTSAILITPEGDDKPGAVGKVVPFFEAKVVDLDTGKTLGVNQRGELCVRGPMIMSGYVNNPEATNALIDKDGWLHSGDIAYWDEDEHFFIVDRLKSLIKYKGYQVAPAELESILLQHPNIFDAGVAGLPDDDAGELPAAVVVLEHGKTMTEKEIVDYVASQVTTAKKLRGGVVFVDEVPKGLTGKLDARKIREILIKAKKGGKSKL
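Purified P. pyralis luciferase (10nM final) with 10uM D-luciferin and 10uM ATP (Km levels) in 50mM Tris acetate pH 7.5, 10mM Mg acetate, 0.01% Tween-20, 0.05% BSA; qHTS 6-point titration, ~60 µM downward; luminescence read.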
ELG1 genotox = inducers of genotoxicity in HEK293T ELG1-luciferase cells. HEK293T ELG1-luciferase reporter, luminescence, 16 h. Potency, µM (titrated, usually from 46 µM), most hits filed as activators. actives 1.3% (n = 330,000). AID 504466; note: nearly all actives have a fitted effect of over 60% in size
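Genotoxicity was scored as increased ELG1-luciferase reporter signal, measured by ONE-Glo luminescence (30 min, room temperature). Compound or vehicle exposure of the HEK293T reporter cells lasted 16 hr at 37°C.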
NPC1 promoter act = activates the NPC1 promoter; Huh7 NPC1 promoter luciferase reporter, 24 h; Potency, µM (series often up to 9.22 µM), hits mostly activators; actives 2.4% (n = 320,000); AID 485313; note: nearly all actives have a fitted effect of over 60% in size
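Cells: Huh7 expressing luciferase under the NPC1 promoter, 1500/well. Seeded 2 h, compound added, incubated 24 h at 37 °C. Luciferase reagent, 10 min ambient, then luminescence.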
ELG1 DNA repair = ELG1-dependent DNA repair inhibition | AID 504467 | HEK293T ELG1-luciferase reporter, luminescence, 16 h; DNA damage induced by 5-fluorouridine | Potency, µM (series often up to 46.1 µM), actives largely listed as inhibitors | actives 2.3% (n = 330,000); note: nearly all actives have a fitted effect of over 55% in size
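Overnight (16 hr) co-exposure of 2,000 cells/well to 5-fluorouridine and compound at 37 °C preceded detection. Luciferase was quantified via ONE-Glo luminescence; loss of signal denotes inhibition.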
Numbers stand for hits; n = inactive; u = inconclusive; x = not tested or not shown; [ ] = dose if it differs, or a comment. A selection: hits, their analogues and other compounds. The true share with any hit is near 9.3%. Calls come from the whole dose curve; as a rule, active = well fitted curve in the direction sought with a large enough effect; inconclusive = small, poorly fitted or top-dose-only effect, or another doubt; inactive = no such curve, though single readings can be large; an effect the other way counts as inactive or inconclusive.

SMILES | SMN2 splice up | Rab9 promoter act | FLuc counter | ELG1 genotox | NPC1 promoter act | ELG1 DNA repair
COC(=O)c1ccc(/C=N/Nc2nc(-c3ccc(C)cc3)cs2)cc1 | n | n | n | n | n | u
Clc1nnc(N/N=C/c2ccccc2)c2ccccc12 | 17.8µM | u | 2.69µM | 7.08µM | n | u
CCCn1c(C)cc(C(=O)COc2ccc(S(=O)(=O)N(CC)CC)cc2[N+](=O)[O-])c1C | n[1.84 µM] | n | n | n | n | 16µM
Cc1ccc(NC(=O)Nc2cc(C)on2)cc1 | u | u | 15µM | n | u | u
Cc1ccccc1C(=O)NCCOc1ccccc1Cl | x | 0.56µM | 8.5µM | 5.8µM | 0.63µM | u
CCCNC(=O)C1CCCN(S(=O)(=O)c2ccc3c(c2)CC(C)N3C(=O)C2CC2)C1 (stereo unspecified) | x | n | n | n | n | u
CC1CCC(=NNC(=O)Cc2ccccc2)CC1 (stereo unspecified) | n | n | n | n | n | n
COc1ccc(Cl)c2sc(NC(=O)C3=COCCO3)nc12 | x | n | u | u | n | u
CN(Cc1cccs1)C(=O)CSc1nc2ccccc2[nH]1 | x | u | u | n | n | u
CC(C)c1cc(C(=O)N2CCCC(CCC(=O)N3CCN(c4ccccn4)CC3)C2)no1 (stereo unspecified) | x | n | n | n | n | 12µM
O=C(Nc1cc(Cl)ccc1O)c1cc(-c2ccco2)on1 | x | n | u | 21µM | n | u
CC(c1ccccc1)N1CCc2[nH]c(=S)[nH]c(=O)c2C1 (stereo unspecified) | n | n | n | n | n | n
CCCCC(=O)N1CCN(c2nc(-c3ccc(F)cc3)cs2)CC1 | x | n | u | n | n | n
Cc1cc(/C=C(\C#N)C(=O)Nc2ccccc2)c(C)n1-c1ccc(F)cc1 | n | x | 2.7µM | x | x | x
Cc1ccc(Nc2n[nH]c(C)c2[N+](=O)[O-])cc1C | 11µM | 1.1µM | 3µM | u | 1.6µM | u
N#Cc1ccc(/C=C(\C(=O)C(=O)O)c2ccc3ccccc3n2)cc1 | x | u | u | u | n | u
O=C(Nc1nc(-c2ccc(Cl)cc2)cs1)C1=COCCO1 | x | n | 24µM | n | u | u
CCN(CC)CCC[C@H](C)Nc1ccnc2cc(Cl)ccc12 | n | x | x | x | x | x
C(=N\Nc1nc(-c2ccccc2)cs1)/c1cccnc1 | 22µM | 2.2µM | 21µM | 5.2µM | 3.2µM | u
O=C(OCc1nc(-c2ccccc2Cl)no1)c1ccco1 | x | n | 12µM | n | n | n
CC(C)C(=O)c1cc2c(cc1NC(=O)Nc1cccc3ccccc13)OCCO2 | n | n | n | n | n | 23µM
CCOC(=O)c1ccc(S(=O)(=O)n2c(=O)oc3ccccc32)cc1 | x | n | n | n | n | n
COc1ccccc1C(=O)NCC(=O)N/N=C/c1ccc2c(c1)OCO2 | x | n | 17µM | n | n | u
CCCn1nnc(NC(=O)c2ccc3ccccc3c2)n1 | x | u | 15µM | n | u | u
Cc1cccc(C(=O)O/N=C2\CCS(=O)(=O)c3sccc32)c1 | n | n | 3.38µM | n | n | n
SMILES | SMN2 splice up | Rab9 promoter act | FLuc counter | ELG1 genotox | NPC1 promoter act | ELG1 DNA repair
Clc1cncc(Cl)c1N/N=C/c1ccccc1 | x | n | 21.3µM | n | n | n
Oc1c(C(c2ccccc2F)N2CCCC2)sc2nc(-c3ccco3)nn12 (stereo unspecified) | x | x | n | x | x | x
CCOc1ccccc1CNC(=O)Cn1nc(C)c2c(C)n(-c3ccc(C)cc3)nc2c1=O | x | n | n | n[9.26 µM] | n | 2.9µM
COc1ccc(S(=O)(=O)NCC(=O)N(CC2CCCO2)C(C(=O)NC2CCCC2)C(C)C)cc1 (stereo unspecified) | x | n | n | n | n | n
Cc1c(NN=C(C#N)C#N)c(=O)n(-c2ccccc2)n1C | n | n | n | n | n | 5.8µM
O=C(CSCc1ccccc1)N=Nc1c(O)[nH]c2ccccc12 | n | n | n | n | n | u
CCOC(=O)Cn1nnnc1CN(Cc1ccc(OC)cc1)Cc1cc2cc(C)ccc2[nH]c1=O | n | n | n | n | n | 18.4µM
Clc1ccc(-n2ncc3c(NCc4ccc5c(c4)OCO5)ncnc32)cc1 | n | n | u | u | n | u
Cc1cc(C)cc(Nc2cc(C(=O)NCCCN(C)C3CCCCC3)c3ccccc3n2)c1 | n | x | u | x | x | x
O=C(NCC1COc2ccccc2O1)c1cccc(S(=O)(=O)N2CCCCC2)c1 (stereo unspecified) | x | n | n | n | n | u
COc1ccc(/C=N/OC(=O)Nc2ccc(Cl)cc2)c(OC)c1 | x | n | 12µM | n | n | n
Cc1ccc(-c2cccc(OC(=O)c3ccccc3F)c2)cc1 | n | n | 5.4µM | n | n | u
CCn1c(SCC(=O)c2ccc([N+](=O)[O-])cc2)nnc1-c1ccc(Cl)cc1 | n | x | n | x | x | x
O=c1[nH]c2ccc(Cl)cc2c(-c2ccccc2)c1SC(=S)N1CCOCC1 | u | n | n | n | n | n
Nc1cccn2c(-c3ccc(Cl)c(Cl)c3)cnc12 | 3.5µM | 3.2µM | 3µM | u | u | u
CCOC(=O)N1CCN(c2c(NCCc3ccc(OC)c(OC)c3)c(=O)c2=O)CC1 | n | n | n | n | n | n
COc1ccc(OC)c(-c2csc(NC(=O)C3COc4ccccc4O3)n2)c1 (stereo unspecified) | n | n | n | n | n | u
O=C(c1cc2ccc3cccnc3c2[nH]1)N1CCCCC1 | x | x | 1.2µM | x | x | x
C=CCn1c(SCC(=O)Nc2ccc(-c3nc4ccc(C)cc4s3)cc2)nnc1-c1ccccc1 | 0.794µM | 0.501µM | 2.39µM | u | u | u
CS(=O)(=O)c1cnc2c(S(=O)(=O)c3ccccc3)cnn2c1N | n | n | n | n | n | n
Cc1ccc(OCC(=O)NS(=O)(=O)c2ccc(Cl)cc2)cc1 | x | n | n | n | n | n
C=CCN=C1NN=C(c2cc(C)n(CC=C)c2C)CS1 | n | n | 0.34µM | u | n | u
COCCN(C(=O)c1ccccc1OC)c1nnc(C)s1 | n | n | n | n | n | u
OC(CN1CCN(c2ccc(C(F)(F)F)cn2)CC1)c1ccccc1 (stereo unspecified) | x | n | n | n | n | u
Cc1cc(N2CCOCC2)nc2ccc(NC(=O)CCC(=O)N3CCN(c4ccccc4)CC3)cc12 | x | n | 12µM | n | u | u
COc1ccc2[nH]cc(CCNC(=O)Nc3c(C)cccc3C)c2c1 | n | x | n | x | x | x
COc1ccc(Cl)cc1NC(=O)CN(C)C(=O)c1ccc2c(c1)CC(c1ccccc1)OC2=O (stereo unspecified) | x | n | n | n | n | u

Source: PubChem (National Center for Advancing Translational Sciences (NCATS))
